Measurements as given in PubChem BioAssay AID1159580 (chemical genetic matrix, 2015).
“And” between values parts separate entries of the source, which are not always exact repeats. Equal entries are not always repeated. In all, about 5,500 compounds went through this assay and about 2,000 (36%) were called active. About 18% were inconclusive and are not listed. Rule as the data show it: active = normalized growth mostly below about 0.91 (no sharp cut-off); inconclusive = no clear call, values can overlap the other calls; inactive = mostly above about 0.92. The list shows a part of the results.

Assay: chemical genetic growth profiling, strain panel (AID 1159580);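 also: tested at 20 µM; growth read once vehicle control cultures reached saturation at 30 °C; 1 = growth at the plate median or of vehicle wells; lower values mean less growth of the strain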
Conditions: S. cerevisiae deletion strains, growth OD

Measured: normalized growth

COc1c(O)cc2oc3cc(O)c(CC=C(C)C)c(O)c3c(=O)c2c1CC=C(C)C
active: locus YAL013W, strain DEP1, hits give low values 0.346 | locus YBR021W, strain FUR4, hits give low values 0.578 | locus YBR229C, strain ROT2, hits give low values 0.913 | locus YBR231C, strain swc5, hits give low values 0.851 | locus YCL029C, strain bik1, hits give low values 0.773 | locus YDL035C, strain GPR1, hits give low values 0.611 | locus YDL074C, strain BRE1, hits give low values 0.242 | locus YDL101C, strain DUN1, hits give low values 0.633 | locus YDL192W, strain arf1, hits give low values 0.579 | locus YDR069C, strain doa4, hits give low values 0.89 | locus YDR101C, strain arx1, hits give low values 0.799 | locus YDR137W, strain rgp1, hits give low values 0.501 | locus YDR159W, strain sac3, hits give low values 0.749 | locus YDR162C, strain NBP2, hits give low values 0.543 | locus YDR195W, strain ref2 0.57 | locus YDR318W, strain mcm21, hits give low values 0.79 | locus YDR388W, hits give low values 0.833 | locus YDR392W, strain spt3, hits give low values 0.673 | locus YDR502C, strain sam2, hits give low values 0.771 | locus YEL061C, strain CIN8, hits give low values 0.68 | locus YER015W, strain faa2, hits give low values 0.901 | locus YER155C, strain BEM2 (second series), hits give low values 0.704 | locus YER155C, strain BEM2, hits give low values 0.388 | locus YER167W, strain BCK2, hits give low values 0.792 | locus YGL078C, strain dbp3, hits give low values 0.878 | locus YGL086W, strain mad1, hits give low values 0.681 | locus YGL248W, strain PDE1, hits give low values 0.67 | locus YGR135W, strain pre9, hits give low values 0.77 | locus YHR030C, strain SLT2, hits give low values 0.538 and 0.687 | locus YHR079C, strain IRE1 (second series), hits give low values 0.918 | locus YHR079C, strain IRE1, hits give low values 0.56 | locus YHR094C, strain hxt1, hits give low values 0.901 | locus YHR129C, strain ARP1, hits give low values 0.545 | locus YHR200W, strain rpn10, hits give low values 0.78 | locus YIL066C, strain RNR3, hits give low values 0.553 | locus YIL125W, strain kgd1, hits give low values 0.744 | locus YIR030C, strain dcg1, hits give low values 0.867 | locus YJL095W, strain BCK1, hits give low values 0.307 and 0.797 | locus YJL129C, strain trk1, hits give low values 0.774 | locus YJL134W, strain LCB3, hits give low values 0.833 | locus YJL164C, strain tpk1, hits give low values 0.894 | locus YJL166W, strain qcr8, hits give low values 0.819 | locus YJL187C, strain SWE1 (second series), hits give low values 0.518 | locus YJR043C, strain POL32, hits give low values 0.538 | locus YKL085W, strain MDH1 (second series), hits give low values 0.724 | locus YKL085W, strain MDH1, hits give low values 0.724 | locus YKL190W, strain CNB1, hits give low values 0.548 | locus YKR001C, strain vps1, hits give low values 0.365 | locus YLR027C, strain aat2, hits give low values 0.916 | locus YLR039C, strain RIC1, hits give low values 0.263 | locus YLR058C, strain SHM2, hits give low values 0.642 | locus YLR113W, strain HOG1, hits give low values 0.426 | locus YLR262C, strain YPT6 (second series), hits give low values 0.667 | locus YLR262C, strain YPT6, hits give low values 0.399 | locus YLR268W, strain sec22, hits give low values 0.704 | locus YLR320W, strain mms22, hits give low values 0.843 | locus YLR330W, strain CHS5, hits give low values 0.534 | locus YLR342W, strain FKS1 (second series), hits give low values 0.591 | locus YLR371W, strain rom2, hits give low values 0.358 | locus YLR418C, strain cdc73, hits give low values 0.259 | locus YML016C, strain PPZ1, hits give low values 0.674 | locus YML032C, strain rad52, hits give low values 0.838 | locus YMR058W, strain fet3, hits give low values 0.9 | locus YMR078C, strain ctf18, hits give low values 0.903 | locus YMR205C, strain PFK2, hits give low values 0.822 | locus YMR223W, strain ubp8, hits give low values 0.786 | locus YMR263W, strain SAP30, hits give low values 0.726 | locus YMR307W, strain GAS1, hits give low values 0.474 | locus YNL067W, strain RPL9B, hits give low values 0.719 | locus YNL071W, strain lat1, hits give low values 0.562 | locus YNL153C, strain GIM3, hits give low values 0.625 | locus YNL233W, strain BNI4, hits give low values 0.51 | locus YNL250W, strain rad50, hits give low values 0.862 | locus YNL271C, strain bni1, hits give low values 0.883 | locus YNL298W, strain CLA4, hits give low values 0.831 | locus YNL307C, strain MCK1, hits give low values 0.385 | locus YNR052C, strain pop2, hits give low values 0.781 | locus YOL006C, strain TOP1, hits give low values 0.279 | locus YOL147C, strain pex11, hits give low values 0.694 | locus YOR061W, strain CKA2, hits give low values 0.707 | locus YOR069W, strain VPS5, hits give low values 0.735 | locus YOR136W, strain idh2, hits give low values 0.899 | locus YOR144C, strain elg1, hits give low values 0.755 | locus YOR184W, strain ser1, hits give low values 0.331 | locus YOR231W, strain MKK1, hits give low values 0.531 | locus YPL051W, strain arl3, hits give low values 0.782 | locus YPL055C, strain LGE1, hits give low values 0.274 | locus YPL256C, strain CLN2, hits give low values 0.741 | locus YPR163C, strain tif3, hits give low values 0.544 | locus YPR167C, strain met16, hits give low values 0.786 | strain wtn01, hits give low values 0.697
inactive: locus YAL021C, strain ccr4, hits give low values 1 | locus YAL026C, strain drs2, hits give low values 0.982 | locus YAL030W, strain snc1, hits give low values 0.984 | locus YBR009C, strain hhf1, hits give low values 0.983 | locus YBR023C, strain chs3, hits give low values 0.923 | locus YBR171W, strain sec66, hits give low values 1.02 | locus YBR279W, strain paf1, hits give low values 0.968 | locus YCL011C, strain gbp2, hits give low values 0.912 | locus YCL016C, strain dcc1, hits give low values 0.957 | locus YCL061C, strain MRC1, hits give low values 0.991 | locus YCL069W, strain vba3, hits give low values 1.01 | locus YCR088W, strain abp1, hits give low values 1 | locus YDL005C, strain med2, hits give low values 1.05 | locus YDL040C, strain nat1, hits give low values 1 | locus YDL185W, strain tfp1, hits give low values 0.916 | locus YDR001C, strain nth1, hits give low values 1.01 | locus YDR297W, strain sur2, hits give low values 0.923 | locus YDR334W, strain swr1, hits give low values 0.999 | locus YDR335W, strain msn5, hits give low values 0.957 | locus YEL003W, strain gim4, hits give low values 0.937 | locus YEL037C, strain rad23, hits give low values 1 | locus YEL061C, strain CIN8 (second series), hits give low values 1.01 | locus YER016W, strain bim1, hits give low values 0.969 | locus YER110C, hits give low values 0.952 | locus YER111C, strain swi4, hits give low values 1.02 | locus YFR010W, strain ubp6, hits give low values 0.978 | locus YGL167C, strain pmr1, hits give low values 1.01 | locus YGL173C, strain kem1, hits give low values 0.979 | locus YGL227W, strain vid30, hits give low values 1 | locus YGL240W, strain doc1, hits give low values 0.887 | locus YGL253W, strain hxk2, hits give low values 0.99 | locus YGR252W, strain gcn5, hits give low values 0.833 | locus YHR013C, strain ard1, hits give low values 0.985 | locus YHR027C, strain rpn1, hits give low values 0.969 | locus YHR142W, strain chs7, hits give low values 0.89 | locus YIL073C, strain SPO22, hits give low values 0.695 | locus YJL092W, strain hpr5, hits give low values 1 | locus YJL115W, strain asf1, hits give low values 1.03 | locus YJL154C, strain vps35, hits give low values 1.04 | locus YJL168C, strain set2, hits give low values 0.948 | locus YJL187C, strain SWE1, hits give low values 0.936 | locus YJR066W, strain TOR1, hits give low values 0.891 | locus YKL009W, strain mrt4, hits give low values 0.885 | locus YKL068W, hits give low values 0.947 | locus YKL160W, strain elf1, hits give low values 0.904 | locus YKR026C, strain gcn3, hits give low values 1 | locus YKR091W, strain srl3, hits give low values 1.01 | locus YLL001W, strain dnm1, hits give low values 0.963 | locus YLL026W, hits give low values 1 | locus YLL041C, strain sdh2, hits give low values 0.986 | locus YLR102C, strain apc9, hits give low values 0.93 | locus YLR258W, strain gsy2, hits give low values 0.939 | locus YLR342W, strain FKS1, hits give low values 0.944 | locus YLR357W, strain rsc2, hits give low values 0.957 | locus YLR370C, strain arc18, hits give low values 0.982 | locus YLR384C, strain iki3, hits give low values 0.983 | locus YML124C, strain tub3, hits give low values 0.938 | locus YMR125W, strain sto1, hits give low values 1.01 | locus YMR129W, hits give low values 0.974 | locus YMR231W, strain pep5, hits give low values 1 | locus YNL183C, strain NPR1, hits give low values 0.887 | locus YNL209W, strain ssb2, hits give low values 0.968 | locus YNL248C, strain rpa49, hits give low values 0.994 | locus YNL322C, strain KRE1 (second series), hits give low values 0.995 | locus YNR049C, strain mso1, hits give low values 0.967 | locus YOL012C, strain htz1 0.271 | locus YOR001W, strain rrp6, hits give low values 0.916 | locus YOR070C, strain gyp1, hits give low values 0.95 | locus YOR080W, strain dia2, hits give low values 0.984 | locus YOR083W, strain WHI5, hits give low values 0.941 | locus YOR106W, strain vam3, hits give low values 0.916 | locus YOR265W, strain rbl2, hits give low values 0.964 | locus YOR270C, strain vph1, hits give low values 0.881 | locus YOR290C, strain snf2, hits give low values 0.912 | locus YOR316C, strain cot1, hits give low values 0.927 | locus YPL078C, strain atp4, hits give low values 0.991 | locus YPL106C, strain sse1, hits give low values 0.856 | locus YPL240C, strain hsp82, hits give low values 0.951 | locus YPR119W, strain clb2, hits give low values 0.931 | locus YPR141C, strain kar3, hits give low values 0.96
